Screens as filed in PubChem.
The list is not random: actives were taken first. Their share in the collection is about 4.2%.
esBAF inh – SWI/SNF esBAF complex inhibition. AID 602393. 2% of 350,000 active. mouse ES cells, Bmi1-luciferase knock-in reporter, 24 h; 100% = twice the neutral-well signal. reporter increase, % at 12.5 µM; in the data active = activation above about 40%;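 note: 0% = median of the plate's neutral control wells and 100% = double that signal; a rise in the Bmi1 reporter signal indicates esBAF inhibition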
hcDAF-12 act – activates DAF-12 receptor from parasite H. contortus | HEK293 hcDAF-12 lit1-tk-luc reporter, luminescence; 0% DMSO, 100% Δ7-dafachronic acid | activation, % at 6.8 µM | 1.4% of 370,000 active | AID 652067;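 active = activation above the mean of all tested compounds plus 3 SD, cut at about 5.5% in these data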;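 note: 100% = response to 3 µM Δ7-dafachronic acid high control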
ssDAF12 agonist – activators of S. stercoralis DAF-12 nuclear receptor | activation, % at 6.8 µM | HEK293 ssDAF-12/GRIP1 lit1-tk-luc reporter, luminescence; % of 3 µM dafachronic acid response | AID 652126 | 1% of 370,000 active;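 active = activation above the mean over all tested compounds plus 3 SD, cut at about 0.9% in these data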;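 note: 0% = DMSO-only wells and 100% = 3 µM delta7-dafachronic acid wells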
Wnt act – Wnt/beta-catenin pathway activation | 1.2% of 300,000 active | Wnt/beta-catenin reporter cell assay, activator, plate reader | AID 743398 | activation, % at 9.35 µM; in the data active = activation above about 30%, passing the limit was not always enough;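 note: 0% = neutral control wells and 100% = positive control wells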
hgDAF12 agonist – hgDAF-12 agonism, primary luciferase screen | HEK293 GAL4-hgDAF12 UAS-luciferase reporter, agonist luminescence; normalized to butyrate control | activation, % at 6.8 µM | AID 687014 | 1.8% of 370,000 active;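 active = activation above a cutoff set at the mean of all screened compounds plus 3 SD, cut at about 10% in these data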;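 note: 0% = DMSO wells and 100% = sodium butyrate wells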
DAX1 inh – blocks DAX1 repression of SF-1 activated StAR promoter | 1.1% of 370,000 active | inhibition, % at 6.8 µM | HEK293T StAR-luciferase reporter, SF-1/DAX-1 repression relief;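 active = inhibition above the mean over all tested compounds plus 3 SD, cut at about 3.6% in these data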;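 note: 0% = DAX-1 cells with DMSO and 100% = cells lacking DAX-1 with DMSO; higher inhibition means more luminescence from relief of DAX-1 repression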
The depositor's hits bear a star; ? = inconclusive; . = no result given; ! = not confirmed by another sample.

SMILES	esBAF inh	hcDAF-12 act	ssDAF12 agonist	Wnt act	hgDAF12 agonist	DAX1 inh
C[C@H](CO)N1C[C@H](C)[C@@H](CN(C)Cc2ccc(Oc3ccccc3)cc2)Oc2c(NC(=O)Nc3cccc4ccccc34)cccc2C1=O	9	.	.	.	.	.
Cc1cc(C)n(-c2ccc(C(=O)OCC(=O)Nc3ccccc3[N+](=O)[O-])cc2)n1	-3	0	0	-1	3	0
COc1ccc(CCc2nc(-c3ccc(-n4cccc4)cc3)no2)cc1	-4	-1	0	2	3	0
Cc1cccnc1NC(=O)Nc1cccc(F)c1	48*	4	0	3	11*	2
C[C@@H]1CN([C@@H](C)CO)C(=O)Cc2cc(NC(=O)Nc3ccc(F)cc3)ccc2O[C@@H]1CN(C)C(=O)Nc1ccccc1	-2	.	.	.	.	.
Cc1cc(C)n(C(=O)CCCC(=O)n2nc(C)cc2C)n1	-3	-1	-1	.	-2	0
C/C(=N\NC(=O)c1nn(C)cc1Br)c1cccc(NC(=O)C(C)(C)C)c1	32	0	0	.	8	1
Cc1ccc(S(=O)(=O)c2nc(Nc3ccccc3C#N)sc2Cl)cc1	.	6.3*	-1	4	-2	0
Cc1cc(NC(=O)CSc2nnnn2C2CCCC2)no1	-5	0	-1	.	1	0
O=C(NCCSc1c[nH]c2ccccc12)c1ccco1	10	5.9*	0	0	5	1
COC(=O)C(C)N1C(=O)S/C(=C\c2cc(C)n(-c3ccccn3)c2C)C1=O (configuration not stated)	-48	0	0	.	11*	1
Cc1nc(NC(=O)c2ccccc2)sc1-c1csc(N)n1	53*	-2	-1	?	3	1
COc1ccc(CNC(=O)C2CC(c3cccc([N+](=O)[O-])c3)=NO2)cc1 (configuration not stated)	54*	2	0	16	8	0
COc1ccc(-c2nc(-c3ccc(O)cc3O)cs2)cc1OC	28	0	-2	7	12*	2
CSc1ccccc1NC(=O)COc1ccc(Cl)cc1Cl	47*	1	-1	.	3	0
Cn1ncc2cc(NC(=S)NC(=O)c3ccccc3)ccc21	48*	1	0	.	9	0
COc1ccccc1CNc1nc2cc(-c3sccc3C)sc2c(=O)n1C	66*	2	0	38*	8	2
COc1ccc(-c2cnc3c(c2)C(=O)N([C@H](C)CO)C[C@H](C)[C@H](CN(C)Cc2ccc(F)cc2)O3)cc1	-2	.	.	.	.	.
O=C(COc1cccc(NC(=O)c2ccco2)c1)c1ccccc1	50*	-2	-1	12	-1	1
C[C@@H]1CN([C@@H](C)CO)C(=O)c2cc(-c3ccc(C#N)cc3)cnc2O[C@@H]1CN(C)Cc1ccccn1	0	.	.	.	.	.
C[C@H]1CN([C@@H](C)CO)C(=O)c2cc(NC(=O)CCN3CCOCC3)ccc2O[C@@H]1CN(C)C(=O)Nc1ccc(F)cc1	-1	.	.	.	.	.
Cc1ccc(OCCCN2CCOCC2)c([N+](=O)[O-])c1	.	5	-1	11	13*	2
COc1ccc(NC(=O)N[C@@H]2CC[C@@H](CCn3cc(-c4ccccc4F)nn3)O[C@@H]2CO)cc1	3	.	.	.	.	.
C[C@H](O)C#Cc1ccc2c(c1)O[C@@H](CN(C)CC1CC1)[C@H](C)CN([C@H](C)CO)S2(=O)=O	7	.	.	.	.	.
O=C(C[C@H]1C[C@H]2c3cc(NC(=O)Nc4ccccc4F)ccc3O[C@H]2[C@@H](CO)O1)NCc1cc(F)ccc1F	-10	.	.	.	.	.
SMILES	esBAF inh	hcDAF-12 act	ssDAF12 agonist	Wnt act	hgDAF12 agonist	DAX1 inh
COCC(=O)N1C[C@@H](C)[C@H](OC)CN(C)C(=O)c2ccc(NC(=O)NC(C)C)cc2OC[C@H]1C	4	.	.	.	.	.
COc1cc(NC(=O)c2ccc(N)nc2)cc(C(=O)Nc2cccc(C(F)(F)F)c2)c1	45*!	0	-1	-2	1	-1
CCN1CCN(C(=O)c2cc3sccc3n2CC(=O)c2ccccc2)CC1	2	2	1.2*	.	0	2
O=C(COC(=O)CCc1ccc(S(=O)(=O)N2CCOCC2)cc1)Nc1ccccc1[N+](=O)[O-]	0	5.6*	0	4	1	1
Cc1ccc(C(=O)NCC(=O)N2CCCCCC2)cc1	27	3	0	9	5	0
Cc1ccc(OCc2cc(C(=O)NCCc3cccnc3)no2)cc1C	58*	0	-1	26	1	-1
N#C/C(=C\c1ccncc1)c1nc2ccccc2o1	.	4	0	-2	4	0
Cc1cnc(C(=O)Nc2ccc(C)c(S(=O)(=O)N(C)C)c2)cn1	.	-2	-1	0	1	0
c1ccc(SCc2nc(-c3ccccn3)no2)cc1	26	0	0	.	9	2
c1cn2c(Nc3ccc4c(c3)OCCO4)c(-c3ccc(N4CCOCC4)cc3)nc2cn1	.	1	-2	49*	1	0
CS(=O)(=O)Nc1ccc2c(c1)[C@@H]1C[C@H](CC(=O)N3CCOCC3)O[C@@H](CO)[C@@H]1O2	-3	.	.	.	.	.
CC(C)NC(=O)N(C)C[C@H]1OCCCC[C@@H](C)Oc2ccc(NS(=O)(=O)c3cccs3)cc2C(=O)N([C@H](C)CO)C[C@H]1C	-4	.	.	.	.	.
CC(=O)Nc1sc2c(c1-c1nc3ccccc3s1)CCN(C(C)=O)C2	.	6.2*	0	.	7	.
CCc1ccc(C(=O)CN2C(=O)NC3(CCCCCC3)C2=O)cc1	64*	1	-1	13	5	4.5*
CN(C)c1ccc(NC(=O)c2ccc(N3CCOCC3)nc2)cc1	51*	0	-1	9	3	0
O=C(c1ccc2c(=O)n(Cc3ccccc3)c(=S)[nH]c2c1)N1CCOCC1	-4	-1	-1	-2	-2	0
COC(=O)CCN(C(=O)c1ccc(Cl)c([N+](=O)[O-])c1)c1ccccn1	.	-1	-2	33*	-3	0
CC(C)NC(=O)Nc1ccc2c(c1)C(=O)N([C@H](C)CO)C[C@@H](C)[C@@H](CN(C)S(=O)(=O)c1ccc(Cl)cc1)OCCCC[C@@H](C)O2	-3	.	.	.	.	.
O=C(Nc1ccccc1)N1CCC(c2ccccc2)C1 (configuration not stated)	21	1	0	.	8	1
O=C(COc1ccc(Cl)cc1Cl)Nc1ccc(C(=O)Nc2ccccc2C(=O)O)cc1	1	2	0	2	0	4.3*
C[C@H](CO)N1C[C@H](C)[C@@H](CN(C)S(=O)(=O)CC(F)(F)F)OCc2ccccc2-c2ccccc2C1=O	-3	.	.	.	.	.
CC1CN(S(=O)(=O)c2ccc(C(=O)Nc3ccc(S(=O)(=O)Nc4nccs4)cc3)cc2)CC(C)O1 (configuration not stated)	.	1	-1	-2	-2	2
CCC(=O)N(C)C[C@H]1Oc2cc(-c3cccc(F)c3)ccc2S(=O)(=O)N([C@H](C)CO)C[C@H]1C	-2	.	.	.	.	.
